Results filed as inconclusive are left out. A call without a number means that no potency is given here. Unmarked numbers belong to inactive results. The source made the active and inactive calls. Calls come from the whole dose curve; as a rule, active = well fitted curve in the direction sought with a large enough effect; inconclusive = small, poorly fitted or top-dose-only effect, or another doubt; inactive = no such curve, though single readings can be large; an effect the other way counts as inactive or inconclusive.
Legend:
[1] = NCATS anti-infectives library activity on HEK293 viability as a counter-qHTS vs the C. elegans viability qHTS (AID 1745854); note: potency is the fitted concentration of half-maximal effect
Method in brief: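 CellTiter-Glo luminescence, read on a CCD imager, scored viability of HEK293 cells after 24 hr compound exposure at 37C. Library tested in several concentrations, 1:5 steps, up to 41.7 uM; digitonin served as control.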

[2] = target: Glutathione peroxidase 1 (Homo sapiens) (UniProt P07203); experiment: Primary qHTS Assay for Inhibitors of Recombinant Selenoprotein Glutathione Peroxidase 1 (GPX1) (AID 1845191); note: nearly all actives have a fitted effect of over 65% in size
Method in brief: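 GR-coupled readout: NADPH consumption tracked by fluorescence, ex 340/em 450 nm, at t=0 and after 15 min at RT. Final mix 10 nM GPX1, 1 mM GSH, 0.5 mM CHP, 0.5 mM NADPH, 100 nM GR, 0.01% BSA, following 30 min enzyme–compound preincubation.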

[3] = qHTS profiling for inhibitors of Plasmodium falciparum proliferation (AID 504749); note: nearly all actives have a fitted effect of over 60% in size; note: potency is the fitted concentration of half-maximal effect; conditions: P. falciparum in erythrocytes, SYBR Green DNA, 72 h, at 28.7 µM (top of the series)
Method in brief: (§1)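 SYBR Green fluorescence (ex 485 nm, em 535 nm) reports parasite DNA after 72 h compound exposure of infected red cells at 0.3% parasitemia, 2.5% hematocrit; signal normalized to 0.29 uM artemisinin and vehicle wells.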

AS120 = experiment: as above; conditions: P. falciparum in erythrocytes, SYBR Green DNA, 72 h; series mostly up to 28.7 µM
Method in brief: as §1

ATS189 = experiment: as above; conditions: P. falciparum in erythrocytes, SYBR Green DNA, 72 h; series mostly up to 28.7 µM
Method in brief: as §1

ATS95 = experiment: as above; conditions: P. falciparum in erythrocytes, SYBR Green DNA, 72 h; series mostly up to 28.7 µM
Method in brief: as §1

CP238 = experiment: as above; conditions: P. falciparum in erythrocytes, SYBR Green DNA, 72 h; series mostly up to 28.7 µM
Method in brief: as §1

CP247 = experiment: as above; conditions: P. falciparum in erythrocytes, SYBR Green DNA, 72 h; series mostly up to 28.7 µM
Method in brief: as §1

CP262 = experiment: as above; conditions: P. falciparum in erythrocytes, SYBR Green DNA, 72 h; series mostly up to 28.7 µM
Method in brief: as §1

CP265 = experiment: as above; conditions: P. falciparum in erythrocytes, SYBR Green DNA, 72 h; series mostly up to 28.7 µM
Method in brief: as §1

CP286 = experiment: as above; conditions: P. falciparum in erythrocytes, SYBR Green DNA, 72 h; series mostly up to 28.7 µM
Method in brief: as §1

CP335 = experiment: as above; conditions: P. falciparum in erythrocytes, SYBR Green DNA, 72 h; series mostly up to 28.7 µM
Method in brief: as §1

DIV30 = experiment: as above; conditions: P. falciparum in erythrocytes, SYBR Green DNA, 72 h; series mostly up to 28.7 µM
Method in brief: as §1

GB4 = experiment: as above; conditions: P. falciparum in erythrocytes, SYBR Green DNA, 72 h; series mostly up to 28.7 µM
Method in brief: as §1

HB3 = experiment: as above; conditions: P. falciparum in erythrocytes, SYBR Green DNA, 72 h; series mostly up to 28.7 µM
Method in brief: as §1

PAD = experiment: as above; conditions: P. falciparum in erythrocytes, SYBR Green DNA, 72 h; series mostly up to 28.7 µM
Method in brief: as §1

PC49 = experiment: as above; conditions: P. falciparum in erythrocytes, SYBR Green DNA, 72 h; series mostly up to 28.7 µM
Method in brief: as §1

TAB113 = experiment: as above; conditions: P. falciparum in erythrocytes, SYBR Green DNA, 72 h; series mostly up to 28.7 µM
Method in brief: as §1

W2 = experiment: as above; conditions: P. falciparum in erythrocytes, SYBR Green DNA, 72 h; series mostly up to 28.7 µM
Method in brief: as §1

[4] = target: Phospholipid hydroperoxide glutathione peroxidase GPX4 (Homo sapiens) (UniProt P36969); experiment: Primary qHTS Assay for Inhibitors of Recombinant Selenoprotein Glutathione Peroxidase 4 (GPX4) (AID 1845192); note: nearly all actives have a fitted effect of over 65% in size
Method in brief: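 Steps: GPX4 plus compound, 30 min RT; add GR/GSH/NADPH master mix; start with cumene hydroperoxide; read 340/450 nm fluorescence at 0 and 15 min. Finals were 200 nM GPX4, 1 mM GSH, 0.5 mM CHP, 0.5 mM NADPH, 100 nM GR.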

Sequence of Glutathione peroxidase 1 (Homo sapiens) (P07203 whole entry, looked up): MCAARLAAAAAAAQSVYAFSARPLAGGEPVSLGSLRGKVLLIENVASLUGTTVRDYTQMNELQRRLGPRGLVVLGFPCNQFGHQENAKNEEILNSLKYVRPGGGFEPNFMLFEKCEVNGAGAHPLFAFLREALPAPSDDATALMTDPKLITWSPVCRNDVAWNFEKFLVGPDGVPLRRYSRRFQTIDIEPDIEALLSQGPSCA
Sequence of Phospholipid hydroperoxide glutathione peroxidase GPX4 (Homo sapiens) (P36969 whole entry, looked up): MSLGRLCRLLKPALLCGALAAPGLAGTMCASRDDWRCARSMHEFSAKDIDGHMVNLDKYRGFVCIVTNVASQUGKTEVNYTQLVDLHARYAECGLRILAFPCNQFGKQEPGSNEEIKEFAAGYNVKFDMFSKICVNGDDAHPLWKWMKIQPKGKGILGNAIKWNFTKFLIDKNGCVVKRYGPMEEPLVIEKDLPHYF

In the case of `CC(C)CN(C[C@@H](OP(=O)(O)O)[C@H](Cc1ccccc1)NC(=O)O[C@@H]1CCOC1)S(=O)(=O)c1ccc(N)cc1`, the Potency [1] is reported as “inactive”, the Potency [2] is reported as “inactive” and the activity, negative = inhibition ([3]; parasite line A) is reported as -4.75%. For the same molecule, the activity, negative = inhibition ([3]; parasite line B) was 9.93%, the Potency (AS120) was “inactive” and the Potency (ATS189) was “inactive”. For the same molecule, the Potency (ATS95) was “inactive”, the Potency (CP238) was “inactive” and the Potency (CP247) was “inactive”. The Potency (CP262) was “inactive”, the Potency (CP265) was “inactive” and the Potency (CP286) was “inactive”. For the same molecule, the Potency (CP335) was “inactive”, the Potency (DIV30) was “inactive” and the Potency (GB4) was “inactive”. For the same molecule, the Potency (HB3) was “inactive”, the Potency (PAD) was “inactive” and the Potency (PC49) was “inactive”. The Potency (TAB113) was “inactive” and the Potency (W2) was “inactive”.
In the case of `O=c1ccc2cc3ccoc3cc2o1`, the Potency [1] is reported as “inactive”.
For `CCCCCCCCCCCCCCCCn1cc[n+](Cc2ccccc2)c1C`, the Potency [1] was 11.2 µM (active).
With `CCCCCCCCOC(=O)c1cc(O)c(O)c(O)c1` the Potency [1] was “inactive”.
With `CC(C)C[C@H](NC(=O)CNC(=O)c1cc(Cl)ccc1Cl)B1OC(=O)C(CC(=O)O)(CC(=O)O)O1` the Potency [2] was “inactive” and the Potency [4] was “inactive”.
In the case of `Cc1cc(/C=C/C#N)cc(C)c1Nc1ccnc(Nc2ccc(C#N)cc2)n1`, the Potency [2] is reported as “inactive” and the Potency [4] is reported as “inactive”.
In the case of `CC(C)c1nc(CN(C)C(=O)N[C@@H](CCN2CCOCC2)C(=O)N[C@H](CC[C@H](Cc2ccccc2)NC(=O)OCc2cncs2)Cc2ccccc2)cs1`, the Potency [2] is reported as “inactive” and the Potency [4] is reported as “inactive”.
With `CC1(C)CC[C@]2(C(=O)O)CC[C@]3(C)C(=CC[C@@H]4[C@@]5(C)CC[C@H](O)C(C)(C)[C@@H]5CC[C@]43C)[C@@H]2C1` the Potency [2] was “inactive”.
In the case of `O=C1CC(c2ccccc2)Oc2ccccc21` (stereo unspecified), the Potency [1] is reported as “inactive”.
In the case of `O=C(O)CCCCCCCCC(=O)O`, the Potency [1] is reported as “inactive”.
In the case of `O=C(O)c1cc(O)c2c(c1)[C@H]([C@H]1c3cc(C(=O)O)cc(O)c3C(=O)c3c(O[C@@H]4OC(CO)C(O)C(O)C4O)cccc31)c1cccc(O[C@@H]3OC(CO)C(O)C(O)C3O)c1C2=O` (stereo partly specified), the Potency [1] is reported as “inactive”, the activity, negative = inhibition ([3]; parasite line A) is reported as -10% and the activity, negative = inhibition ([3]; parasite line B) is reported as -4.26%. For the same molecule, the Potency (AS120) was “inactive”, the Potency (ATS189) was “inactive” and the Potency (ATS95) was “inactive”. The Potency (CP238) was “inactive”, the Potency (CP247) was “inactive” and the Potency (CP262) was “inactive”. The Potency (CP265) was “inactive”, the Potency (CP286) was “inactive” and the Potency (CP335) was “inactive”. The Potency (DIV30) was 15.1 µM (active), the Potency (GB4) was 15.1 µM (active) and the Potency (HB3) was “inactive”. The Potency (PAD) was “inactive”, the Potency (PC49) was “inactive” and the Potency (TAB113) was “inactive”. For the same molecule, the Potency (W2) was “inactive”.

From PubChem BioAssay (NCATS)
